# Data as given in PubChem BioAssay (NCI).
# Compounds without any hit were thinned out: in the full panel of roughly 79,000, 15% have a hit. A number with no mark means an inactive call. The source made the active and inactive calls. Rule as the data show it: active = growth inhibition above about 70%; inactive = the rest.
# What was measured:
# [1] = NCI Yeast Anticancer Drug Screen. Data for the rad52 strain (AID 147);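 also: 0% = growth of vehicle-treated control cultures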; settings: S. cerevisiae rad52 mutant growth inhibition, stronger effect = higher value
# Outline: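 Here a repair-compromised yeast strain receives each compound; its growth is then quantified and normalised to vehicle-only controls.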
# [2] = NCI Yeast Anticancer Drug Screen. Data for the wt1 strain (AID 149);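 also: 0% = growth of vehicle-treated wt1 cultures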; settings: S. cerevisiae wt1 strain (SPY 50644) growth inhibition, stronger effect = higher value
# Outline: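 wt1 strain grown with compound or vehicle; inhibition taken from the growth difference.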
# [3] = NCI Yeast Anticancer Drug Screen. Data for the rad50EPP+ strain (AID 151);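 also: 0% = growth of vehicle-treated control cultures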; settings: S. cerevisiae rad50 mutant strain, stronger effect = higher value
# Outline: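 Read-out is yeast growth inhibition relative to vehicle; cells used were the rad50EPP+ strain.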
# [4] = NCI Yeast Anticancer Drug Screen. Data for the rad50 strain (AID 155);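 also: 0% = growth of vehicle-only cultures of the same strain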; settings: S. cerevisiae rad50 strain growth inhibition, stronger effect = higher value
# Outline: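 DNA repair mutant yeast, compound exposure, growth read-out; inhibition is taken relative to vehicle.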
# [5] = NCI Yeast Anticancer Drug Screen. Data for the mec2-1 strain (AID 157); settings: S. cerevisiae mec2-1 strain, stronger effect = higher value
# Outline: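 Using mec2-1 yeast: add compound, measure growth, express inhibition versus vehicle-treated cultures.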
# [6] = NCI Yeast Anticancer Drug Screen. Data for the rad14 strain (AID 159);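 also: 0% = growth of vehicle-treated control cultures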; settings: S. cerevisiae rad14 strain growth inhibition, stronger effect = higher value
# Outline: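 DNA repair-defective yeast, compound-exposed; % growth inhibition derived by comparison with vehicle-treated controls.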
# [7] = NCI Yeast Anticancer Drug Screen. Data for the sgs1 mgt1 strain (AID 161);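 also: 0% = growth of cultures given vehicle only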; settings: S. cerevisiae sgs1 mgt1 strain, stronger effect = higher value
# Outline: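 Percent growth inhibition was derived by comparing compound-exposed mutant yeast with vehicle-exposed cultures. The strain carries alterations in DNA damage repair.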
# [8] = NCI Yeast Anticancer Drug Screen. Data for the CLN2oe strain (AID 163);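 also: 0% = growth of vehicle-only control cultures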; settings: S. cerevisiae CLN2oe strain, stronger effect = higher value
# Outline: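 Whole-cell yeast growth assay. A strain engineered for altered cell-cycle control received compound, and inhibition relative to vehicle-treated cultures was recorded.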
# [9] = NCI Yeast Anticancer Drug Screen. Data for the cln2 rad14 strain (AID 165);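 also: 0% = growth equal to vehicle treated cultures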; settings: S. cerevisiae cln2 rad14 strain, stronger effect = higher value
# Outline: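 Yeast strain cln2 rad14, bearing defects in cell cycle control and DNA repair, serves as the test system; values reflect growth inhibition compared with vehicle.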
# [10] = NCI Yeast Anticancer Drug Screen. Data for the bub3 strain (AID 167); settings: S. cerevisiae bub3 mutant strain, stronger effect = higher value
# Outline: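 In this screen, a yeast mutant lacking normal mitotic checkpoint function is challenged with compound. Relative growth versus vehicle gives the inhibition value.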
# [11] = NCI Yeast Anticancer Drug Screen. Data for the wt2 strain (AID 169);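 also: 0% = growth of vehicle-treated yeast cultures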; settings: S. cerevisiae wt2 strain growth inhibition, stronger effect = higher value
# Outline: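 Treated yeast vs. vehicle-treated yeast: growth inhibition determined.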
# [12] = NCI Yeast Anticancer Drug Screen. Data for the mlh1 strain (AID 171);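 also: 0% = growth of vehicle-treated control cultures of the same strain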; settings: S. cerevisiae mlh1 strain growth inhibition, stronger effect = higher value
# Outline: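 A yeast strain with a defined genetic lesion serves as the test organism. Cultures receive compound or vehicle, and growth is measured.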
# [13] = NCI Yeast Anticancer Drug Screen. Data for the sgs1 strain (AID 173);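 also: 0% = growth of vehicle-only control cultures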; settings: S. cerevisiae sgs1 mutant, stronger effect = higher value
# Outline: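 A genetically defined yeast mutant is incubated with the test compound, and its growth is compared to that of the same strain given vehicle.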
# [14] = NCI Yeast Anticancer Drug Screen. Data for the mlh1 rad18 strain (AID 175); settings: S. cerevisiae mlh1 rad18 strain growth inhibition, stronger effect = higher value
# Outline: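 Steps: expose repair-defective yeast to compound; measure growth; express inhibition against vehicle-treated controls.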
# [15] = NCI Yeast Anticancer Drug Screen. Data for the rad18 strain (AID 177); settings: S. cerevisiae rad18 mutant growth inhibition, stronger effect = higher value
# Outline: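 Measured value is growth inhibition of a yeast strain bearing a DNA repair alteration, referenced to vehicle-treated cells.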
# [16] = at 5.0 µM (retest, dose inferred, filed as 0.5)
# [17] = at 50.0 µM (retest, dose inferred, filed as 5.0)
smiles,measurement,setting,value
COc1ccc(S(=O)(=O)N/N=C\c2cc([N+](=O)[O-])cc(I)c2O)c(OC)c1OC,growth inhibition,[1]; at 1.2 µM,0%
same,growth inhibition,[1]; at 3.7 µM,9%
same,growth inhibition,[1]; at 11.0 µM,20%
same,growth inhibition,[1]; at 33.0 µM,42%
same,growth inhibition,[1]; at 100.0 µM,94% (active)
same,growth inhibition,[2]; at 1.2 µM,-7%
same,growth inhibition,[2]; at 3.7 µM,-8%
same,growth inhibition,[2]; at 11.0 µM,-8%
same,growth inhibition,[2]; at 33.0 µM,9%
same,growth inhibition,[2]; at 100.0 µM,49%
same,growth inhibition,[3]; at 1.2 µM,-5%
same,growth inhibition,[3]; at 3.7 µM,-6%
same,growth inhibition,[3]; at 11.0 µM,-5%
same,growth inhibition,[3]; at 33.0 µM,17%
same,growth inhibition,[3]; at 100.0 µM,63%
same,growth inhibition,[4]; at 1.2 µM,-7%
same,growth inhibition,[4]; at 3.7 µM,-7%
same,growth inhibition,[4]; [16],10%
same,growth inhibition,[4]; at 11.0 µM,23%
same,growth inhibition,[4]; at 33.0 µM,64%
same,growth inhibition,[4]; [17],72% (active)
same,growth inhibition,[4]; at 50.0 µM,92.9% (active)
same,growth inhibition,[4]; at 100.0 µM,95% (active)
same,growth inhibition,[5]; at 1.2 µM,-2%
same,growth inhibition,[5]; at 3.7 µM,-6%
same,growth inhibition,[5]; [16],14%
same,growth inhibition,[5]; at 11.0 µM,-7%
same,growth inhibition,[5]; at 33.0 µM,15%
same,growth inhibition,[5]; [17],76% (active)
same,growth inhibition,[5]; at 50.0 µM,73% (active)
same,growth inhibition,[5]; at 100.0 µM,83% (active)
same,growth inhibition,[6]; at 1.2 µM,-3%
same,growth inhibition,[6]; at 3.7 µM,4%
same,growth inhibition,[6]; at 11.0 µM,13%
same,growth inhibition,[6]; at 33.0 µM,39%
same,growth inhibition,[6]; at 100.0 µM,96% (active)
same,growth inhibition,[7]; [16],13%
same,growth inhibition,[7]; [17],74% (active)
same,growth inhibition,[7]; at 50.0 µM,88.3% (active)
same,growth inhibition,[8]; at 1.2 µM,-6%
same,growth inhibition,[8]; at 3.7 µM,-10%
same,growth inhibition,[8]; at 11.0 µM,-8%
same,growth inhibition,[8]; at 33.0 µM,18%
same,growth inhibition,[8]; at 100.0 µM,93% (active)
same,growth inhibition,[9]; [16],-8%
same,growth inhibition,[9]; [17],46%
same,growth inhibition,[9]; at 50.0 µM,11.1%
same,growth inhibition,[10]; at 1.2 µM,-13%
same,growth inhibition,[10]; at 3.7 µM,-15%
same,growth inhibition,[10]; [16],1%
same,growth inhibition,[10]; at 11.0 µM,-5%
same,growth inhibition,[10]; at 33.0 µM,15%
same,growth inhibition,[10]; [17],68%
same,growth inhibition,[10]; at 50.0 µM,25.8%
same,growth inhibition,[10]; at 100.0 µM,86% (active)
same,growth inhibition,[11]; at 1.2 µM,-7%
same,growth inhibition,[11]; at 3.7 µM,-7%
same,growth inhibition,[11]; at 11.0 µM,-6%
same,growth inhibition,[11]; at 33.0 µM,15%
same,growth inhibition,[11]; at 100.0 µM,93% (active)
same,growth inhibition,[12]; at 1.2 µM,0%
same,growth inhibition,[12]; at 3.7 µM,-8%
same,growth inhibition,[12]; at 11.0 µM,0%
same,growth inhibition,[12]; at 33.0 µM,29%
same,growth inhibition,[12]; at 100.0 µM,88% (active)
same,growth inhibition,[13]; at 1.2 µM,-5%
same,growth inhibition,[13]; at 3.7 µM,-8%
same,growth inhibition,[13]; at 11.0 µM,9%
same,growth inhibition,[13]; at 33.0 µM,45%
same,growth inhibition,[13]; at 100.0 µM,97% (active)
same,growth inhibition,[14]; [16],15%
same,growth inhibition,[14]; [17],73% (active)
same,growth inhibition,[14]; at 50.0 µM,85.5% (active)
same,growth inhibition,[15]; at 1.2 µM,-1%
same,growth inhibition,[15]; at 3.7 µM,0%
same,growth inhibition,[15]; at 11.0 µM,13%
same,growth inhibition,[15]; at 33.0 µM,37%
same,growth inhibition,[15]; at 100.0 µM,93% (active)
Oc1ccc(C=Nc2ccccc2O)cc1,growth inhibition,[1]; at 1.2 µM,34%
same,growth inhibition,[1]; at 3.7 µM,52%
same,growth inhibition,[1]; at 11.0 µM,56%
same,growth inhibition,[1]; at 33.0 µM,75% (active)
same,growth inhibition,[1]; at 100.0 µM,88% (active)
same,growth inhibition,[2]; at 1.2 µM,28%
same,growth inhibition,[2]; at 3.7 µM,28%
same,growth inhibition,[2]; at 11.0 µM,25%
same,growth inhibition,[2]; at 33.0 µM,27%
same,growth inhibition,[2]; at 100.0 µM,39%
same,growth inhibition,[3]; at 1.2 µM,35%
same,growth inhibition,[3]; at 3.7 µM,68%
same,growth inhibition,[3]; at 11.0 µM,90% (active)
same,growth inhibition,[3]; at 33.0 µM,90% (active)
same,growth inhibition,[3]; at 100.0 µM,94% (active)
same,growth inhibition,[4]; at 1.2 µM,68%
same,growth inhibition,[4]; at 3.7 µM,85% (active)
same,growth inhibition,[4]; [16],13%
same,growth inhibition,[4]; at 11.0 µM,81% (active)
same,growth inhibition,[4]; at 33.0 µM,84% (active)
same,growth inhibition,[4]; [17],80% (active)
same,growth inhibition,[4]; at 50.0 µM,78.8% (active)
same,growth inhibition,[4]; at 100.0 µM,90% (active)
same,growth inhibition,[5]; at 1.2 µM,23%
same,growth inhibition,[5]; at 3.7 µM,29%
same,growth inhibition,[5]; [16],26%
same,growth inhibition,[5]; at 11.0 µM,33%
same,growth inhibition,[5]; at 33.0 µM,44%
same,growth inhibition,[5]; [17],14%
same,growth inhibition,[5]; at 50.0 µM,23%
